Measured values taken from PubChem BioAssay (EPA / NIEHS).
Results filed as inconclusive are left out. The source made the active and inactive calls. How the source made its calls, unless noted: active means hit-call score of the fitted dose curve at least 0.9, where 1 is the maximum; inactive means score below 0.9.

Columns and labels:
[1] = BSK_3C_VCAM1: BioMAP Diversity Plus: 3C Assay for Vascular cell adhesion molecule 1 (VCAM1) Biomarker Activity (AID 2282999); settings: BioMAP 3C HUVEC, VCAM1 ELISA, cytokine-stimulated; actives raise or lower the signal
Summary of the method: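 Human umbilical vein endothelial cells (3C system), biomarker read by ELISA 24 h after dosing; bidirectional fit against DMSO baseline. Cytotoxicity tracked by SRB total-protein staining in parallel cultures at biomarker time.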

[2] = BSK_4H_Eotaxin3: BioMAP Diversity Plus: 4H Assay for Eotaxin 3 Biomarker Activity (AID 2283000); settings: primary human endothelial cells (HUVEC); actives raise or lower the signal;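 on outcome: CCL26 protein level quantified by ELISA in parallel with SRB cytotoxicity check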
Summary of the method: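 Readout is Eotaxin-3 (CCL26) level by ELISA in primary human umbilical vein endothelial cells harvested 24 h after chemical exposure; activity fitted in both directions against DMSO control.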

[3] = molecular target: human Peroxisome Proliferator-activated Receptor alpha (PPARa), PPARA (gene 5465) (UniProt Q07869); test: ATG_PPARa_TRANS: Attagene TRANS-FACTORIAL HepG2 Assay for human Peroxisome Proliferator-activated Receptor alpha (PPARa) (AID 2283001; active means hit-call score of the fitted dose curve at least 0.9, where 1 is the maximum;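 on AC50: potency for gain of reporter signal over DMSO so agonist or activator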)
Chain of human Peroxisome Proliferator-activated Receptor alpha (PPARa), PPARA (gene 5465) (Q07869 whole entry, looked up, the tested form may be a part): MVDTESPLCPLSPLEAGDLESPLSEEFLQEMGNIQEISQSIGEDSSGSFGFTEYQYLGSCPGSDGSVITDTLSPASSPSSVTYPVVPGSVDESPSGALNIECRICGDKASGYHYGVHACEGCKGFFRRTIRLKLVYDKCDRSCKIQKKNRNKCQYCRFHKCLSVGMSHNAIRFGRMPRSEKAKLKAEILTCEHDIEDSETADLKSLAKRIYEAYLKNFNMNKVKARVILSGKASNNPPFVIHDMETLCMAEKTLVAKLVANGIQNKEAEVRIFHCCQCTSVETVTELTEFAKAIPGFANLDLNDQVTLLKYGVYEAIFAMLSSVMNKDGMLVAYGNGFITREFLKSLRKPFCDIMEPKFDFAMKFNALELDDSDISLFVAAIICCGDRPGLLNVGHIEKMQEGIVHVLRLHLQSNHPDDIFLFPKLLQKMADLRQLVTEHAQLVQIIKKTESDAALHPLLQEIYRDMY
Summary of the method: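 Measures transcriptional activity of an exogenous chimeric PPARa-Gal4 protein in transiently transfected HepG2 cells after 24 h dosing. Reporter mRNA quantified via RT-PCR and capillary electrophoresis; DMSO served as negative control.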

[4] = molecular target: human Peroxisome Proliferator-activated Receptor delta (PPARd), PPARD (gene 5467) (UniProt Q03181); test: ATG_PPARd_TRANS: Attagene TRANS-FACTORIAL HepG2 Assay for human Peroxisome Proliferator-activated Receptor delta (PPARd) (AID 2283002; active means hit-call score of the fitted dose curve at least 0.9, where 1 is the maximum)
Chain of human Peroxisome Proliferator-activated Receptor delta (PPARd), PPARD (gene 5467) (Q03181 whole entry, looked up, the tested form may be a part): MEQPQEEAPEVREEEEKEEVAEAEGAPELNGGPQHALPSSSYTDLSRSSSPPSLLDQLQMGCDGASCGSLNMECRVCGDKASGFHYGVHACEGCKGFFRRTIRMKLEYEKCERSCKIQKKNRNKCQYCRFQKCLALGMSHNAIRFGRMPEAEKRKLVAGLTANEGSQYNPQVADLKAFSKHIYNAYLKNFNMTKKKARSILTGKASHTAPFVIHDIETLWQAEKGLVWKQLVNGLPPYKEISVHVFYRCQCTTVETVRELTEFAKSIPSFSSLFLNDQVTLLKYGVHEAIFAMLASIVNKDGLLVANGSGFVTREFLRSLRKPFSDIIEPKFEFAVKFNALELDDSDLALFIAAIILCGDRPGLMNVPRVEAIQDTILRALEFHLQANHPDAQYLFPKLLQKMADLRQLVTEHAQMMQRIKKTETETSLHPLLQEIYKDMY
Summary of the method: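 Read-out: reporter mRNA induction, quantified by fluorescent RT-PCR products resolved by capillary electrophoresis. Human HepG2 liver cells carried transiently transfected Gal4-UAS reporter constructs with chimeric NR-Gal4 fusions. Cells were dosed for 24 h; DMSO served as baseline.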

[5] = read-out: Intercellular Adhesion Molecule 1 (ICAM1), ICAM1 (gene 3383); test: BSK_3C_ICAM1: BioMAP Diversity Plus: 3C Assay for Intercellular Adhesion Molecule 1 (ICAM1) Biomarker Activity (AID 2283003); settings: primary human endothelial cells (HUVEC); actives raise or lower the signal
Summary of the method: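 Primary human umbilical vein endothelial cells in the BioMAP 3C system were exposed to chemicals for 24 h, then ICAM-1 was quantified by ELISA. Activity was fitted bidirectionally against the DMSO negative control baseline.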

[6] = BSK_3C_Proliferation: Cell Proliferation Assessment in the BioMAP Diversity Plus: 3C Assay (AID 2283006); settings: primary human endothelial cells (HUVEC);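 on AC50: potency may reflect either rise or fall in cell number versus DMSO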
Summary of the method: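 Human umbilical vein endothelial cells were grown sub-confluent and exposed to chemical for 48 h, then fixed with 10% TCA and stained with 0.1% sulforhodamine B; absorbance at 560 nm gave relative cell number, fitted bidirectionally against DMSO baseline.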

[7] = molecular target: Peroxisome proliferator-activated receptor gamma (Homo sapiens) (UniProt P37231); test: ATG_PPARg_TRANS: Attagene TRANS-FACTORIAL HepG2 Assay for human Peroxisome Proliferator-activated Receptor-gamma (PPARg) (AID 2283007; active means hit-call score of the fitted dose curve at least 0.9, where 1 is the maximum)
Chain of Peroxisome proliferator-activated receptor gamma (Homo sapiens) (P37231 whole entry, looked up, the tested form may be a part): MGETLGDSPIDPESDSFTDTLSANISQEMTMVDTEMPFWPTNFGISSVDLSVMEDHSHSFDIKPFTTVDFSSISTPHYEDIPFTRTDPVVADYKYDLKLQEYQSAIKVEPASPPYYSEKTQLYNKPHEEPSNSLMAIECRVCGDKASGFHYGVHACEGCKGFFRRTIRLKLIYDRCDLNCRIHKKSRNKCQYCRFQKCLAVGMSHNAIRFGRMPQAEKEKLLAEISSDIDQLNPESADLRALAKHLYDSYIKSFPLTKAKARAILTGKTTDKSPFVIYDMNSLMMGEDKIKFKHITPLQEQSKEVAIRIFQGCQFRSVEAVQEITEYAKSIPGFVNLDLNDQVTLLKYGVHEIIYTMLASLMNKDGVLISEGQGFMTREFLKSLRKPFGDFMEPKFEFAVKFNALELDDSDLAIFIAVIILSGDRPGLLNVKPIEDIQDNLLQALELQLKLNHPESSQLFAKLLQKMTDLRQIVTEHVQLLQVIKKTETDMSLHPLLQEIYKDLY
Summary of the method: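 Read-out: reporter mRNA induction, detected by fluorescence after RT-PCR and capillary electrophoresis. Transiently transfected human HepG2 liver cells carrying a chimeric NR-Gal4 construct were dosed for 24 h; activity was fitted upward relative to DMSO.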

[8] = molecular target: human Retinoic Acid Receptor beta (RARb), RARB (gene 5915) (UniProt P10826); test: ATG_RARb_TRANS: Attagene TRANS-FACTORIAL HepG2 Assay for human Retinoic Acid Receptor beta (AID 2283004; active means hit-call score of the fitted dose curve at least 0.9, where 1 is the maximum)
Chain of human Retinoic Acid Receptor beta (RARb), RARB (gene 5915) (P10826 whole entry, looked up, the tested form may be a part): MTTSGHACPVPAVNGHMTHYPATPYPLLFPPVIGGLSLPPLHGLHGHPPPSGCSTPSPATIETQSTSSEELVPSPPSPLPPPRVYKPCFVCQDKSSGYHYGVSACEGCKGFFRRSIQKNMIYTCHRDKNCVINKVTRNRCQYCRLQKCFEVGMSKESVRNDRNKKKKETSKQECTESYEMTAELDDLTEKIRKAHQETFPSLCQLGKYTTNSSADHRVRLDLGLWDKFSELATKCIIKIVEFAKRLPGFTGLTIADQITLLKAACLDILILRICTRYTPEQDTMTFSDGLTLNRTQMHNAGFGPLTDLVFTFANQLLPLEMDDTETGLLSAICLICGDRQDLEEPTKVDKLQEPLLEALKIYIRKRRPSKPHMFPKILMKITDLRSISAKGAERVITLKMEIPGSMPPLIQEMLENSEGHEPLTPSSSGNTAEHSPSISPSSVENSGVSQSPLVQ
Summary of the method: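 Readout is reporter mRNA induction: RNA reverse-transcribed, PCR-amplified, FAM-labelled, HpaI-cut and resolved by capillary electrophoresis. Transiently transfected HepG2 cells carrying exogenous NR–Gal4 chimeras were dosed for 24 h; activity fitted upward relative to DMSO.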

[9] = molecular target: Nuclear receptor subfamily 1 group I member 2 (Homo sapiens) (UniProt O75469); test: ATG_PXR_TRANS: Attagene TRANS-FACTORIAL HepG2 Assay for human Pregnane X Receptor (PXR) (AID 2283008; active means hit-call score of the fitted dose curve at least 0.9, where 1 is the maximum)
Chain of Nuclear receptor subfamily 1 group I member 2 (Homo sapiens) (O75469 whole entry, looked up, the tested form may be a part): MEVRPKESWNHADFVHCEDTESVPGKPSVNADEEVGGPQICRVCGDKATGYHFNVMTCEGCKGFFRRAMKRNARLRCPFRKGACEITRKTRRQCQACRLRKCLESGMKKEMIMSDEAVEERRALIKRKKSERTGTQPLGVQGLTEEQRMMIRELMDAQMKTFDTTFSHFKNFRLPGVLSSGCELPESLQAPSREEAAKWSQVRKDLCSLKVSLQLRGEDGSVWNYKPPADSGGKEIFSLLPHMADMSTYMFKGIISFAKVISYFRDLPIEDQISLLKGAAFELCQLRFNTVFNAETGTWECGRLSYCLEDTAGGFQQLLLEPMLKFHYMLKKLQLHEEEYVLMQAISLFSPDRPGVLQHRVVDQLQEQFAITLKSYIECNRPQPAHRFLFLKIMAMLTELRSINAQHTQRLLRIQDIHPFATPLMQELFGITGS
Summary of the method: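 HepG2 cells transiently transfected with multiple reporter units, here a PXR-GAL4 chimera driving a GAL4-UAS reporter; 24 h compound exposure. Reporter mRNA measured by RT-PCR, FAM labelling and capillary electrophoresis; gain of signal fitted against DMSO baseline.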

Structure (SMILES): Nc1cnn(-c2ccccc2)c(=O)c1Cl
- outcome [1]: inactive
- outcome [2]: inactive
- outcome [3]: inactive
- outcome [4]: inactive
- outcome [5]: inactive
- outcome [6]: inactive
- AC50 [7]: 22.4 µM (active)

Structure (SMILES): C=C(C)CN(CC)c1c([N+](=O)[O-])cc(C(F)(F)F)cc1[N+](=O)[O-]
- outcome [1]: inactive
- outcome [2]: inactive
- outcome [5]: inactive
- outcome [8]: inactive
- AC50 [6]: 33.4 µM (active)
- outcome [7]: inactive
- AC50 [9]: 13.6 µM (active)

Structure (SMILES): CC1(C)CCC(=Cc2ccc(Cl)cc2)C1(O)Cn1cncn1 (centres undefined)
- outcome [2]: inactive
- outcome [5]: inactive
- outcome [8]: inactive
- outcome [6]: inactive
- outcome [7]: inactive
- AC50 [9]: 9.33 µM (active)

Structure (SMILES): COC(=O)N(C(=O)N1CO[C@@]2(C(=O)OC)Cc3cc(Cl)ccc3C2=N1)c1ccc(OC(F)(F)F)cc1
- outcome [2]: inactive
- outcome [4]: inactive
- outcome [5]: inactive
- AC50 [6]: 5.55 µM (active)
- outcome [7]: inactive
- AC50 [9]: 5.9 µM (active)

Structure (SMILES): COCc1cnc(C2=NC(C)(C(C)C)C(=O)N2)c(C(=O)O)c1 (centres undefined)
- outcome [2]: inactive
- outcome [3]: inactive
- outcome [5]: inactive
- outcome [8]: inactive
- outcome [6]: inactive
- outcome [7]: inactive
- outcome [9]: inactive

Structure (SMILES): CCCCC(C#N)(Cn1cncn1)c1ccc(Cl)cc1 (centres undefined)
- outcome [2]: inactive
- outcome [3]: inactive
- outcome [5]: inactive
- outcome [8]: inactive
- outcome [6]: inactive
- outcome [7]: inactive
- outcome [9]: inactive

Structure (SMILES): CNC(=O)Oc1cccc2ccccc12
- outcome [1]: inactive
- AC50 [2]: 20 µM (active)
- outcome [5]: inactive
- outcome [8]: inactive
- AC50 [6]: 22.9 µM (active)
- outcome [9]: inactive

Structure (SMILES): COC(=O)NC(=S)Nc1ccccc1NC(=S)NC(=O)OC
- outcome [1]: inactive
- outcome [2]: inactive
- outcome [4]: inactive
- outcome [5]: inactive
- outcome [6]: inactive
- outcome [7]: inactive
- outcome [9]: inactive

Structure (SMILES): Nc1c(Cl)c(Cl)nc(C(=O)O)c1Cl
- outcome [1]: inactive
- outcome [2]: inactive
- outcome [3]: inactive
- outcome [5]: inactive
- outcome [6]: inactive
- outcome [7]: inactive

Structure (SMILES): CCNC(=O)NC(=O)C(C#N)=NOC
- outcome [2]: inactive
- outcome [4]: inactive
- outcome [5]: inactive
- outcome [6]: inactive
- outcome [7]: inactive

Structure (SMILES): COc1ccc(-c2ccccc2)cc1NNC(=O)OC(C)C
- outcome [2]: inactive
- outcome [5]: inactive
- outcome [8]: inactive
- outcome [6]: inactive
- AC50 [7]: 50 µM (active)
- outcome [9]: inactive

Structure (SMILES): CS(=O)(=O)c1cc(C(F)(F)F)ccc1C(=O)c1cnoc1C1CC1
- outcome [2]: inactive
- outcome [3]: inactive
- outcome [5]: inactive
- outcome [8]: inactive
- outcome [6]: inactive
- AC50 [7]: 14.2 µM (active)
- outcome [9]: inactive

Structure (SMILES): N#Cc1c(Cl)cccc1Cl
- outcome [1]: inactive
- outcome [2]: inactive
- outcome [3]: inactive
- outcome [4]: inactive
- outcome [5]: inactive
- outcome [6]: inactive
- outcome [7]: inactive
- AC50 [9]: 72.3 µM (active)

Structure (SMILES): CCCC(=NOCC)C1=C(O)CC(CC(C)SCC)CC1=O (centres undefined)
- outcome [2]: inactive
- outcome [4]: inactive
- outcome [5]: inactive
- outcome [8]: inactive
- outcome [6]: inactive
- outcome [7]: inactive
- outcome [9]: inactive

Structure (SMILES): CCCN(CC)CC1COC2(CCC(C(C)(C)C)CC2)O1 (centres undefined)
- outcome [1]: inactive
- outcome [2]: inactive
- outcome [3]: inactive
- outcome [4]: inactive
- outcome [5]: inactive
- outcome [6]: inactive
- outcome [9]: inactive

Structure (SMILES): CCNP(=S)(OC)O/C(C)=C/C(=O)OC(C)C (centres undefined)
- outcome [2]: inactive
- outcome [5]: inactive
- outcome [8]: inactive
- outcome [6]: inactive
- AC50 [7]: 29.6 µM (active)
- outcome [9]: inactive

Structure (SMILES): N#CN=C1SCCN1Cc1ccc(Cl)nc1
- outcome [2]: inactive
- outcome [3]: inactive
- outcome [4]: inactive
- outcome [5]: inactive
- outcome [6]: inactive
- outcome [7]: inactive
- outcome [9]: inactive

Structure (SMILES): CC1(C)C(C=C(Cl)Cl)C1C(=O)OC(C#N)c1cccc(Oc2ccccc2)c1 (centres undefined)
- outcome [2]: inactive
- outcome [5]: inactive
- outcome [8]: inactive
- AC50 [7]: 17.9 µM (active)
- AC50 [9]: 9.82 µM (active)

Structure (SMILES): COCC(=O)N(c1c(C)cccc1C)C(C)C(=O)OC (centres undefined)
- outcome [2]: inactive
- outcome [3]: inactive
- outcome [5]: inactive
- outcome [6]: inactive
- outcome [7]: inactive
- outcome [9]: inactive

Structure (SMILES): CCOC(=O)C(C)OC(=O)c1cc(Oc2ccc(C(F)(F)F)cc2Cl)ccc1[N+](=O)[O-] (centres undefined)
- outcome [2]: inactive
- AC50 [3]: 1.57 µM (active)
- outcome [5]: inactive
- outcome [6]: inactive
- AC50 [7]: 14.1 µM (active)
- outcome [9]: inactive

Structure (SMILES): CCCCC(O)(Cn1cncn1)c1ccc(Cl)cc1Cl (centres undefined)
- outcome [2]: inactive
- outcome [4]: inactive
- outcome [5]: inactive
- AC50 [6]: 26.2 µM (active)
- outcome [7]: inactive
- outcome [9]: inactive

Structure (SMILES): CC1(C)C(C(=O)OC(C#N)c2cccc(Oc3ccccc3)c2)C1(C)C (centres undefined)
- outcome [1]: inactive
- outcome [2]: inactive
- outcome [4]: inactive
- outcome [5]: inactive
- outcome [8]: inactive
- AC50 [6]: 7.92 µM (active)
- AC50 [7]: 16.9 µM (active)
- AC50 [9]: 9.21 µM (active)

Structure (SMILES): CCOc1nc(C(Cl)(Cl)Cl)ns1
- outcome [1]: inactive
- outcome [2]: inactive
- outcome [3]: inactive
- outcome [5]: inactive
- outcome [8]: inactive
- outcome [6]: inactive
- outcome [7]: inactive
- outcome [9]: inactive

Structure (SMILES): CNC(=O)N(C)c1nnc(C(C)(C)C)s1
- outcome [1]: inactive
- outcome [2]: inactive
- outcome [4]: inactive
- outcome [5]: inactive
- outcome [8]: inactive
- outcome [6]: inactive
- outcome [7]: inactive
- outcome [9]: inactive
